Consider 40 sequences from the OligoGym collection.
Further: reference of the scale not given here.

The first assay has as its target CIAPIN1. In words: pooled miR-30 sensor sort-seq; sequence = guide strand. As to conditions: shRNA.
For the sequence TGGTCTTTTGATACACAGCAGC, the sensor-assay potency score (higher = more potent) was -1.52.

With TTAGATGCTGTCTTCACTTTGC, the sensor-assay potency score (higher = more potent) was -0.0905.

Take TTGTTATCTACAGCTGTCTCTA: the sensor-assay potency score (higher = more potent) was -0.353. TTGACTTCTCTTTTTCCAGTTC displayed a sensor-assay potency score (higher = more potent) of -0.361. Still for that read-out and setting: next, TTAACATAAATGACAACAGGAC: -0.72; TAACGCTTGAAGCTTATCCACC: -1.25; TCTCAGAGTGAACAAATCCAGA: -1.26.

In turn, TTCTTCAGGACACACTCCCTTC displayed a sensor-assay potency score (higher = more potent) of -0.89. On the same count and under the same terms, next, TGTGATCTGAACAAACAGCAGG: -0.776; TTGTGAGCCACTTGACTCGTGT: -0.0962. The sequence TAAGCTGCCTAGAAGAACCCAC displayed a sensor-assay potency score (higher = more potent) of 0.616. Still for that read-out and setting: as for TGGAGTAAACTAACAACTCTGA, the figure is -0.493.

The target of another assay is CIR1. Described as above. The note with it: shRNA.
Turning to TTCTTTAAGATATTGCTGCATC, the sensor-assay potency score (higher = more potent) is -0.396. The sequence TACTGCTTTCTGAAGTCTCAGT showed a sensor-assay potency score (higher = more potent) of -0.586. The same measure, in the same setting: as for TAGACTTGTCCTTCTCTTCAGA, the figure is -0.159; as for TTTATTGTTACTCTCACTCTCA, 0.426. Still for that read-out and setting: as for TTTTCTTCTCCAGTCGATCTAA, the figure is -0.412.

TTGTTCTTTAAGATATTGCTGC had a sensor-assay potency score (higher = more potent) of -0.164. The same measure, in the same setting: as for TTCTCTTCTTAGACTTGTCCTT, the figure is -0.317. The same measure, in the same setting: next, TTCTTCATGAAGCTTTCTCTTC: -0.59.

In turn, TTTCGTTTCAGTGCAAACCCAC returned a sensor-assay potency score (higher = more potent) of -0.179.

Sequence TATCATATGATATTTTCTGTTC returned a sensor-assay potency score (higher = more potent) of -0.717. On the same count and under the same terms, next, TTTGTGTTTACTTCTGCTCTTC: 0.203; TCTCTTCTTAGACTTGTCCTTC: -0.0367.

Another assay has as its target CIRBP. The description is as above. The note with it: shRNA.
The sequence TCCGTACTTTGAGAAGACCTGC gave a sensor-assay potency score (higher = more potent) of -0.634. In turn, TAACTGTCGTAACTGTCTCTGT returned a sensor-assay potency score (higher = more potent) of 0.0429.

For TATAGTAGTCTCTGGAGCCTCC, the sensor-assay potency score (higher = more potent) was -0.259. Turning to TTGGTGTCAAAACTCAGCCCTC, the sensor-assay potency score (higher = more potent) is -0.687.

For the sequence TTTCACAACCACCACTTCAGAG, the sensor-assay potency score (higher = more potent) is -0.729. TCTTTCACAACCACCACTTCAG: the sensor-assay potency score (higher = more potent) is -0.118. TAGCCACCACTCTGACTCCGGC returned a sensor-assay potency score (higher = more potent) of -0.921.

TCAGAGATCTGTCCGTACTTTG: the sensor-assay potency score (higher = more potent) was -1.1. Consider TGTCTGACGACTTGCCTGCCTG, for which the sensor-assay potency score (higher = more potent) was -1.09.

As for ACTGTCGTAACTGTCTCTGTAG, the sensor-assay potency score (higher = more potent) is -0.226. Same read-out and setting: as for TACTTTGAGAAGACCTGCTCCA, the figure is 0.53. TTGCCTGCCTGGTCTACTCGGA registered a sensor-assay potency score (higher = more potent) of -0.263.

As to TAGCGTCGTCAATGTTCTCAAA, the sensor-assay potency score (higher = more potent) is -1.03. TCGTCAATGTTCTCAAAGGTGA: the sensor-assay potency score (higher = more potent) is -0.799. TGTCTTTCACAACCACCACTTC returned a sensor-assay potency score (higher = more potent) of -0.854.

In turn, TTAGCGTCGTCAATGTTCTCAA showed a sensor-assay potency score (higher = more potent) of -0.0271.
